# Reference: PubChem BioAssay AID652062 (Broad Institute, 2013)
# In all, about 1,400 compounds went through this assay and about 1,100 (79%) were called active.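 The calls were made as follows: active = fitted half-maximal concentration of a falling signal no higher than twice the top valid dose in every test run; inconclusive = runs disagree, or flat partial inhibition, or poor fit; inactive = every run inactive: flat, wrong direction, or potency beyond limit.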 So high a share suggests a set chosen from earlier hits. A selection follows. Results with a measured potency or affinity are listed apart.
# Assay: HIV-1 AD8 envelope cell-cell fusion blockers – cherry-pick, dose response (AID 652062)
# Conditions: HeLa-AD8 Env / CEM-CCR5 cell fusion, luciferase; at 35 µM (top of the series) unless noted
row,Compound,"activity change, negative = inhibition"
1,COC(=O)[C@H](Cc1ccccc1)NC(=O)Cn1cnc(C(=O)Nc2ccc(C)c(C)c2)n1,23.2%
2,CCOc1ccccc1C(=O)NCC(=O)NNC(=O)CN(C)S(=O)(=O)c1ccc(Cl)cc1,-52.6%
3,Nc1c(S(=O)(=O)c2ccccc2)cnc2c(-c3ccc(F)cc3)cnn12,63.4% [at 16 µM]
4,COc1ccc(OC)c(-c2cc(C(=O)Nc3c(C)nn(Cc4ccc(Cl)cc4)c3C)no2)c1,-43.8%
5,Cc1ccc2c(c1)c1c3n2CCN(CCC#N)C3CCC1 (configuration not stated),81.2%
6,N#C[C@@H]1[C@H](c2ccc(-c3ccccc3F)cc2)[C@@H](CO)N1C(=O)c1ccccn1,-32.3%
7,N#C[C@H]1[C@@H](c2ccccc2/C=C/c2ccccc2)[C@@H](CO)N1S(=O)(=O)c1cccc(F)c1,108%
8,CCC(=O)N(C)C(c1ccccc1Cl)c1nnnn1-c1c(C)cccc1C (configuration not stated),49.6%
9,Cc1ccc(S(=O)(=O)N(C)C)cc1NC(=O)C(C)N(C)CCOc1ccc(Cl)cc1 (configuration not stated),-21.5% [at 8 µM]
10,COc1ccc(NC(=O)CN2CCC(C(N)=O)(N3CCCCC3)CC2)cc1,-10%
11,COCC(=O)N(C)C[C@H]1Oc2ncc(Br)cc2C(=O)N([C@H](C)CO)C[C@H]1C,50.8%
12,COCCCNC(=O)c1sc2ncnc(N3CCc4ccccc4C3)c2c1C,60.7%
13,O=C(c1ccccc1)N1CCN(c2ncnc3sc4c(c23)CCC4)CC1,-54.4%
14,Cc1ccc(C2Oc3ccccc3C3=C2C(c2cccs2)n2ncnc2N3)cc1 (configuration not stated),12.9%
15,CC(NNC(=S)N1CCCCCC1)c1ccc2ccccc2n1 (configuration not stated),-26.1%
16,CN1CC(c2ccccc2)C2(SC(=S)N(Cc3ccco3)C2=O)C12C(=O)Nc1ccccc12 (configuration not stated),-103%
17,CNC[C@H]1Oc2c(NC(=O)Nc3cccc4ccccc34)cccc2C(=O)N([C@H](C)CO)C[C@H]1C,104%
18,C[C@H]1CN([C@@H](C)CO)C(=O)c2cccc(NC(=O)c3ccncc3)c2O[C@@H]1CN(C)C(=O)Nc1cccc2ccccc12,63.7%
19,O=C(NCc1cccc(F)c1)[C@@H]1[C@@H](CO)[C@@H]2Cn3c(ccc(-c4cccnc4)c3=O)[C@H]1N2CC1CC1,1.91%
20,NC(=S)c1ccc(OCCCc2ccccc2)cc1,30.2%
21,O=C(C[C@@H]1C=C[C@@H](NC(=O)c2ccccc2)[C@H](CO)O1)NCc1ccc(Oc2ccccc2)cc1,-28.3%
22,C[C@H]1CN([C@@H](C)CO)C(=O)c2cccc(NS(=O)(=O)c3ccc(Cl)cc3)c2O[C@@H]1CN(C)Cc1ccc(C(F)(F)F)cc1,9.5%
23,C[C@@H]1CN([C@H](C)CO)C(=O)c2cccc(NS(=O)(=O)c3ccc(Cl)cc3)c2O[C@@H]1CN(C)Cc1ccc(Cl)c(Cl)c1,-25.6%
24,CN(C)CC(=O)Nc1ccc2c(c1)[C@H]1C[C@@H](CC(=O)NCCc3ccccc3)O[C@H](CO)[C@H]1O2,14.9% [at 30 µM]
25,COc1cccc(S(=O)(=O)N[C@H]2CC[C@H](CC(=O)NCc3ccncc3)O[C@@H]2CO)c1,30.8%
26,Cc1ccc2c(c1)C(=C(C#N)C#N)CCN2,85.1%

row,Compound,"activity change, negative = inhibition"
1,C[C@H]1CN([C@@H](C)CO)S(=O)(=O)c2ccc(-c3cccc(C#N)c3)cc2O[C@H]1CN(C)Cc1cccc(F)c1,4.15%
2,C[C@H]1CN([C@@H](C)CO)S(=O)(=O)c2ccc(-c3ccc(F)cc3)cc2O[C@H]1CN(C)Cc1cccc(F)c1,-95%
3,C[C@@H]1CN([C@H](C)CO)S(=O)(=O)c2ccc(-c3ccccc3)cc2O[C@@H]1CN(C)Cc1ccccc1,-17.9%
4,COc1cc(-c2cc(OC)c(O)c(OC)c2)cc(OC)c1O,27.9%
5,CCc1nc(N2CCCCC2C)c2oc3ccccc3c2n1 (configuration not stated),131%
6,CCc1nc(N2CCCCC2)c2oc3ccccc3c2n1,16.4%
7,C=CCN1C(=S)CC(c2ccccc2)=Nc2ccccc21,1.53%
8,C[C@@H]1CN([C@@H](C)CO)S(=O)(=O)c2ccc(C3=CCCC3)cc2O[C@@H]1CN(C)C(=O)C1CCOCC1,50.5%
9,C[C@H](CO)N1C[C@H](C)[C@@H](CN(C)Cc2ccncc2)Oc2cc(C3=CCCCC3)ccc2S1(=O)=O,57.2% [at 15 µM]
10,COc1ccc(Nc2ncc(C(=O)N3CCN(c4ccc(F)cc4)CC3)c3ccccc23)cc1,0.701%
11,COc1ccc2[nH]c3c(N4CCC(O)(c5cccc(C(F)(F)F)c5)CC4)ncnc3c2c1,-33.8%
12,C[C@@H]1CN([C@@H](C)CO)C(=O)c2cccc(NS(=O)(=O)c3ccc(F)cc3)c2O[C@@H]1CN(C)Cc1ccc(C(F)(F)F)cc1,-35.8%
13,C[C@@H]1CN([C@H](C)CO)C(=O)c2cccc(NS(=O)(=O)c3ccc(F)cc3)c2O[C@@H]1CN(C)Cc1ccc(C(F)(F)F)cc1,-28.7%
14,Cc1noc(C)c1S(=O)(=O)Nc1cccc2c1O[C@H](CN(C)Cc1ccc(C(F)(F)F)cc1)[C@H](C)CN([C@H](C)CO)C2=O,36.8%
15,COc1ccc(CCNC(=O)COC(=O)c2cccn2C)cc1,-11.1%
16,O=S(=O)(NCC[C@H]1CC[C@H](NS(=O)(=O)c2ccccc2Cl)[C@H](CO)O1)c1ccc(Cl)cc1,67.6% [at 30 µM]
17,O=S(=O)(NCC[C@@H]1CC[C@@H](NS(=O)(=O)c2ccccc2Cl)[C@H](CO)O1)c1ccc(Cl)cc1,68.7%
18,Cc1ccc2c(C)nc(Nc3nc(CSc4nnnn4-c4ccccc4)cc(=O)[nH]3)nc2c1,-21.8%
19,C=CCOc1c(Br)cc(CNc2ccc(NC(=O)C(C)C)c(OC)c2)cc1OC,129%
20,Cc1ccc(NC(=O)c2ccc(OCC3CCCO3)cc2)cc1Cl (configuration not stated),-7.89%
21,CC(NC(=O)c1ccccc1NC(=O)CN1CCc2ccccc2C1)c1ccccc1 (configuration not stated),-3.06%
22,O=C1c2cccnc2C(Nc2ccc(S(=O)(=O)N3CCCCC3)cc2)N1Cc1ccccc1 (configuration not stated),6.27%
23,O=C1c2cccnc2C(Nc2ccc(S(=O)(=O)N3CCCCCC3)cc2)N1Cc1ccccc1 (configuration not stated),-20.4%
24,CCCc1cc(C(=O)NCc2ccc(OC)cc2)no1,14.3%
25,Cc1noc(C)c1S(=O)(=O)N(C)C[C@H]1Oc2ccc(NC(=O)Nc3ccccc3)cc2CC(=O)N([C@H](C)CO)C[C@H]1C,14.5%
26,CCNC(=O)C[C@@H]1CC[C@@H]2[C@H](COC[C@@H](O)CN2C(=O)c2ccccn2)O1,66.2%
